Source: PubChem BioAssay (NCI)
Compounds without any hit were thinned out: in the full panel of roughly 79,000, 15% have a hit. A number with no mark means an inactive call. Calls of active or inactive are those of the source. No stated cut-off is given here; in the data, active means growth inhibition above about 70%; inactive means the rest.

assay: NCI Yeast Anticancer Drug Screen. Data for the rad50 strain (AID 155);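 further: 0% = growth of vehicle-only cultures of the same strain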; details: S. cerevisiae rad50 strain growth inhibition; at 50.0 µM; active compounds read high
Method in brief: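 Yeast carrying a defined DNA repair defect were exposed to test compounds, and growth was compared with vehicle-treated controls to give percent inhibition.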

Question: With CC12CCC(=O)C=C1CCC1C2CCC2(C)C(O[Si](C)(C)OC3CCC4C5CCC6=CC(=O)CCC6(C)C5CCC34C)CCC12 (stereo not given) as the molecule, how does the growth inhibition read?
Answer: 98.8% (active)

Question: With CC1=C[C@H]2O[C@H]3C[C@H]4OC(=O)/C=C\C=C\C(=O)OCC[C@@H](C)[C@H](O)C(=O)OC[C@@]2(CC1)[C@@]4(C)[C@]31CO1 as the molecule, how does the growth inhibition read?
Answer: 92% (active)

Question: With CCCCCCCC[As](C)(=O)O as the molecule, how does the growth inhibition read?
Answer: 4.95%

Question: For OC1C2[C@@H](O)CCCN2C[C@@H](O)[C@H]1O (stereo not given in full), which growth inhibition is on record?
Answer: -45.2%

Question: Which growth inhibition does the source give for COC1(O[C@H]2CC[C@H]3[C@@H]4CCC5=CC(=O)CC[C@]5(C)[C@H]4CC[C@]23C)CCCCC1 here?
Answer: 99.5% (active)

Question: For O=[N+]([O-])c1ccc(CS(=O)(=O)C(Cl)(Cl)Cl)o1, which growth inhibition is on record?
Answer: 95.5% (active)

Question: For CC([CH2][Hg][Cl])c1ccccc1 (stereo not given), which growth inhibition is on record?
Answer: 99.3% (active)

Question: With CC(C)CC[CH2][Pb]([CH2]CCC(C)C)([CH2]CCC(C)C)[O]C(=O)C(Cl)(Cl)Cl as the molecule, how does the growth inhibition read?
Answer: 99.1% (active)

Question: With COC1OC(OC)[CH]([Hg][Cl])C1OC (stereo not given) as the molecule, how does the growth inhibition read?
Answer: 99.5% (active)

Question: Which growth inhibition does the source give for S=C=[N][Sn]([N]=C=S)([c]1ccccc1)[c]1ccccc1.c1ccc2nc(-c3ccc4ccccc4n3)ccc2c1 here?
Answer: 89.3% (active)

Question: With CSCCC([NH-])C(=O)O.CSCCC([NH-])C(=O)O.[Zn+2] (stereo not given) as the molecule, how does the growth inhibition read?
Answer: 98.2% (active)

Question: Which growth inhibition does the source give for C[PH+](C)C.C[PH+](C)C.[Au] here?
Answer: 85.7% (active)

Question: With O=C(O)C(Br)C(Br)C(=O)O.[Ag] (stereo not given) as the molecule, how does the growth inhibition read?
Answer: 98.8% (active)

Question: Which growth inhibition does the source give for CCC1CN1P(=O)(Oc1ccccc1)N1CC1CC (stereo not given) here?
Answer: -5.7%

Question: Which growth inhibition does the source give for CCCCCc1cc(O)c(CCCC)c(O)c1 here?
Answer: 99.4% (active)

Question: Which growth inhibition does the source give for N#CC(Cl)(Cl)CCl here?
Answer: -16.8%

Question: For O=C(Cc1c2ccccc2cc2c1ccc1ccccc12)N(CCCl)CCCl, which growth inhibition is on record?
Answer: 98.8% (active)

Question: Which growth inhibition does the source give for CC[C@@]1(O)C(=O)OCc2c1cc1n(c2=O)Cc2cc3c(OC)cccc3nc2-1 here?
Answer: 83.6% (active)

Question: Which growth inhibition does the source give for CCOC(=O)NP(=O)(NNc1ccccc1)NNc1ccccc1 here?
Answer: 100% (active)

Question: Which growth inhibition does the source give for C=C1C(=O)O[C@@H]2C[C@@H](C)[C@@H]3C=CC(=O)[C@@]3(C)[C@@H](O)[C@H]12 here?
Answer: 9.25%

Question: For O=C(O)C(F)(F)F.[Ag], which growth inhibition is on record?
Answer: 98.1% (active)

Question: With O=C(CBr)Nc1ccccc1 as the molecule, how does the growth inhibition read?
Answer: 97% (active)

Question: For C1=C[N-]c2c3c(ccc2=C1)=CC=C[N-]3.C1=C[N-]c2c3c(ccc2=C1)=CC=C[N-]3.F[P-](F)(F)(F)(F)F.[Cu+2], which growth inhibition is on record?
Answer: 99.3% (active)

Question: For O=[N+]([O-])/C=C/c1ccccc1Cl, which growth inhibition is on record?
Answer: 90.8% (active)

Question: For CCOP(=S)(OCC)SSSP(=S)(OCC)OCC, which growth inhibition is on record?
Answer: 1.6%

Question: Which growth inhibition does the source give for CCOC(=O)c1ccc(N=Cc2ccc(N(CCCl)CCCl)cc2C)cc1 here?
Answer: 49.5%

Question: For COc1ccc2c(c1)CCC(N1CCCC(=O)C1)C2 (stereo not given), which growth inhibition is on record?
Answer: 23.1%

Question: With CCCCCCC(=O)[O][Hg][c]1ccccc1 as the molecule, how does the growth inhibition read?
Answer: 99.3% (active)

Question: For CCC[CH2][Sn]1([CH2]CCC)[O]C(=O)c2cccnc2[S]1, which growth inhibition is on record?
Answer: 78.4% (active)

Question: Which growth inhibition does the source give for C[AsH](C)CC[AsH](C)C.C[AsH](C)CC[AsH](C)C.C[AsH](C)CC[AsH](C)C.[Ni] here?
Answer: 96.9% (active)

Question: Which growth inhibition does the source give for O=c1[nH]c2ccccc2n1C1CCN(CCCC(c2ccc(F)cc2)c2ccc(F)cc2)CC1 here?
Answer: -14.8%

Question: Which growth inhibition does the source give for O=[C-]c1ccccc1[C-]=O.[Pd+2].c1ccc([PH+](c2ccccc2)c2ccccc2)cc1.c1ccc([PH+](c2ccccc2)c2ccccc2)cc1 here?
Answer: 34.6%

Question: For c1ccc(C(c2ccccc2)c2cccnc2)cc1, which growth inhibition is on record?
Answer: 89.2% (active)

Question: With C#CC[As+](c1ccccc1)(c1ccccc1)c1ccccc1 as the molecule, how does the growth inhibition read?
Answer: 88.4% (active)

Question: For CC[CH2][Pb]([CH2]CC)([CH2]CC)[O]C(C)=O, which growth inhibition is on record?
Answer: 91% (active)

Question: With CC[PH+](CC)CC.[Cl][Au] as the molecule, how does the growth inhibition read?
Answer: 89.8% (active)

Question: With CN(C)[PH+](N(C)C)N(C)C.CN(C)[PH+](N(C)C)N(C)C.[C-]#[O+].[C-]#[O+].[C-]#[O+].[C-]#[O+].[C-]#[O+].[C-]#[O+].[Co].[Co].[Hg] as the molecule, how does the growth inhibition read?
Answer: 98.2% (active)

Question: Which growth inhibition does the source give for CC1=C(N2CC2)C(=O)c2nc3n(c2C1=O)CCC3OC(=O)CCl (stereo not given) here?
Answer: 46.5%

Question: With [N-]=[N+]=Nc1c([N+](=O)[O-])c(=O)n2c3c(cccc13)CCC2 as the molecule, how does the growth inhibition read?
Answer: 85.5% (active)

Question: With CCC[CH2][Sn]1([CH2]CCC)[O]CC(CN2CCCCC2)[O]1 (stereo not given) as the molecule, how does the growth inhibition read?
Answer: 82.7% (active)

assay: NCI Yeast Anticancer Drug Screen. Data for the mec2-1 strain (AID 157); details: S. cerevisiae mec2-1 strain, at 5.0 µM (retest, dose inferred, filed as 0.5), active compounds read high
Method in brief: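 Using mec2-1 yeast: add compound, measure growth, express inhibition versus vehicle-treated cultures.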

Question: With CC12CCC(=O)C=C1CCC1C2CCC2(C)C(O[Si](C)(C)OC3CCC4C5CCC6=CC(=O)CCC6(C)C5CCC34C)CCC12 (stereo not given) as the molecule, how does the growth inhibition read?
Answer: -12%

Question: Which growth inhibition does the source give for CC1=C[C@H]2O[C@H]3C[C@H]4OC(=O)/C=C\C=C\C(=O)OCC[C@@H](C)[C@H](O)C(=O)OC[C@@]2(CC1)[C@@]4(C)[C@]31CO1 here?
Answer: 100% (active)

Question: Which growth inhibition does the source give for CCCCCCCC[As](C)(=O)O here?
Answer: -54%

Question: For OC1C2[C@@H](O)CCCN2C[C@@H](O)[C@H]1O (stereo not given in full), which growth inhibition is on record?
Answer: 11%

Question: With COC1(O[C@H]2CC[C@H]3[C@@H]4CCC5=CC(=O)CC[C@]5(C)[C@H]4CC[C@]23C)CCCCC1 as the molecule, how does the growth inhibition read?
Answer: 5%

Question: For O=[N+]([O-])c1ccc(CS(=O)(=O)C(Cl)(Cl)Cl)o1, which growth inhibition is on record?
Answer: 25%

Question: With CC([CH2][Hg][Cl])c1ccccc1 (stereo not given) as the molecule, how does the growth inhibition read?
Answer: 100% (active)

Question: For CC(C)CC[CH2][Pb]([CH2]CCC(C)C)([CH2]CCC(C)C)[O]C(=O)C(Cl)(Cl)Cl, which growth inhibition is on record?
Answer: 8%

Question: Which growth inhibition does the source give for COC1OC(OC)[CH]([Hg][Cl])C1OC (stereo not given) here?
Answer: 99% (active)

Question: With S=C=[N][Sn]([N]=C=S)([c]1ccccc1)[c]1ccccc1.c1ccc2nc(-c3ccc4ccccc4n3)ccc2c1 as the molecule, how does the growth inhibition read?
Answer: 65%

Question: For CSCCC([NH-])C(=O)O.CSCCC([NH-])C(=O)O.[Zn+2] (stereo not given), which growth inhibition is on record?
Answer: 1%

Question: Which growth inhibition does the source give for C[PH+](C)C.C[PH+](C)C.[Au] here?
Answer: 30%

Question: With O=C(O)C(Br)C(Br)C(=O)O.[Ag] (stereo not given) as the molecule, how does the growth inhibition read?
Answer: 100% (active)

Question: Which growth inhibition does the source give for CCC1CN1P(=O)(Oc1ccccc1)N1CC1CC (stereo not given) here?
Answer: -1%

Question: With CCCCCc1cc(O)c(CCCC)c(O)c1 as the molecule, how does the growth inhibition read?
Answer: -39%

Question: With N#CC(Cl)(Cl)CCl as the molecule, how does the growth inhibition read?
Answer: -4%

Question: For O=C(Cc1c2ccccc2cc2c1ccc1ccccc12)N(CCCl)CCCl, which growth inhibition is on record?
Answer: 15%

Question: For CC[C@@]1(O)C(=O)OCc2c1cc1n(c2=O)Cc2cc3c(OC)cccc3nc2-1, which growth inhibition is on record?
Answer: 96% (active)

Question: Which growth inhibition does the source give for CCOC(=O)NP(=O)(NNc1ccccc1)NNc1ccccc1 here?
Answer: 82% (active)

Question: For C=C1C(=O)O[C@@H]2C[C@@H](C)[C@@H]3C=CC(=O)[C@@]3(C)[C@@H](O)[C@H]12, which growth inhibition is on record?
Answer: 2%

Question: For O=C(O)C(F)(F)F.[Ag], which growth inhibition is on record?
Answer: 100% (active)

Question: With O=C(CBr)Nc1ccccc1 as the molecule, how does the growth inhibition read?
Answer: 22%

Question: Which growth inhibition does the source give for C1=C[N-]c2c3c(ccc2=C1)=CC=C[N-]3.C1=C[N-]c2c3c(ccc2=C1)=CC=C[N-]3.F[P-](F)(F)(F)(F)F.[Cu+2] here?
Answer: 52%

Question: For O=[N+]([O-])/C=C/c1ccccc1Cl, which growth inhibition is on record?
Answer: 99% (active)

Question: For CCOP(=S)(OCC)SSSP(=S)(OCC)OCC, which growth inhibition is on record?
Answer: 5%

Question: Which growth inhibition does the source give for CCOC(=O)c1ccc(N=Cc2ccc(N(CCCl)CCCl)cc2C)cc1 here?
Answer: 13%

Question: For COc1ccc2c(c1)CCC(N1CCCC(=O)C1)C2 (stereo not given), which growth inhibition is on record?
Answer: 8%

Question: With CCCCCCC(=O)[O][Hg][c]1ccccc1 as the molecule, how does the growth inhibition read?
Answer: 100% (active)

Question: Which growth inhibition does the source give for CCC[CH2][Sn]1([CH2]CCC)[O]C(=O)c2cccnc2[S]1 here?
Answer: 38%

Question: With C[AsH](C)CC[AsH](C)C.C[AsH](C)CC[AsH](C)C.C[AsH](C)CC[AsH](C)C.[Ni] as the molecule, how does the growth inhibition read?
Answer: 51%

Question: With O=c1[nH]c2ccccc2n1C1CCN(CCCC(c2ccc(F)cc2)c2ccc(F)cc2)CC1 as the molecule, how does the growth inhibition read?
Answer: 12%

Question: Which growth inhibition does the source give for O=[C-]c1ccccc1[C-]=O.[Pd+2].c1ccc([PH+](c2ccccc2)c2ccccc2)cc1.c1ccc([PH+](c2ccccc2)c2ccccc2)cc1 here?
Answer: 7%

Question: With c1ccc(C(c2ccccc2)c2cccnc2)cc1 as the molecule, how does the growth inhibition read?
Answer: 59%

Question: Which growth inhibition does the source give for C#CC[As+](c1ccccc1)(c1ccccc1)c1ccccc1 here?
Answer: 29%

Question: For CC[CH2][Pb]([CH2]CC)([CH2]CC)[O]C(C)=O, which growth inhibition is on record?
Answer: 50%

Question: Which growth inhibition does the source give for CC[PH+](CC)CC.[Cl][Au] here?
Answer: 99% (active)

Question: For CN(C)[PH+](N(C)C)N(C)C.CN(C)[PH+](N(C)C)N(C)C.[C-]#[O+].[C-]#[O+].[C-]#[O+].[C-]#[O+].[C-]#[O+].[C-]#[O+].[Co].[Co].[Hg], which growth inhibition is on record?
Answer: 3%

Question: With CC1=C(N2CC2)C(=O)c2nc3n(c2C1=O)CCC3OC(=O)CCl (stereo not given) as the molecule, how does the growth inhibition read?
Answer: 6%

Question: Which growth inhibition does the source give for [N-]=[N+]=Nc1c([N+](=O)[O-])c(=O)n2c3c(cccc13)CCC2 here?
Answer: 26%

Question: With CCC[CH2][Sn]1([CH2]CCC)[O]CC(CN2CCCCC2)[O]1 (stereo not given) as the molecule, how does the growth inhibition read?
Answer: 20%
